Source: PubChem BioAssay AID588453 (National Center for Advancing Translational Sciences (NCATS), 2011)
“And” between values parts separate entries of the source, which are not always exact repeats. Identical values can stand only once. Among all 390,000 compounds or so, about 4,000 (1%) were called active. Another 4% or so got no clear call; they are omitted. This is one part of a sample in which actives are shown more often than they occur. The call rests on the fitted dose curve; in most records, active means well fitted inhibition curve with a large enough effect; inconclusive means small, poorly fitted or top-dose-only effect; inactive means no such curve, though single readings can be large or run the other way. The source holds several records for some structures; these can differ, active in one and inactive in another.

target: Thioredoxin reductase 1, cytoplasmic (Rattus norvegicus) (UniProt O89049); assay: qHTS Assay for Inhibitors of Mammalian Selenoprotein Thioredoxin Reductase 1 (TrxR1): qHTS; settings: recombinant rTrxR1, NADPH fluorescence consumption, selenite substrate; series mostly up to 114 µM; activity change, negative = inhibition: at the top concentration; further: nearly all actives have a fitted effect of over 65% in size
Procedure, shortened: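 Rat TrxR1 (90 nM in the dispensed reagent) was pre-reduced with 400 uM NADPH for 5 min at room temperature, then incubated with compound for 15 min. After 400 uM selenite was added, NADPH fluorescence (Ex 340/Em 450 nm) was followed for 8 min.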
On the % scale 0 is the no-effect control and ±100 the full control effect; potency means the concentration at half of the fitted maximal effect.

Thioredoxin reductase 1, cytoplasmic (Rattus norvegicus), sequence (O89049 whole entry, looked up): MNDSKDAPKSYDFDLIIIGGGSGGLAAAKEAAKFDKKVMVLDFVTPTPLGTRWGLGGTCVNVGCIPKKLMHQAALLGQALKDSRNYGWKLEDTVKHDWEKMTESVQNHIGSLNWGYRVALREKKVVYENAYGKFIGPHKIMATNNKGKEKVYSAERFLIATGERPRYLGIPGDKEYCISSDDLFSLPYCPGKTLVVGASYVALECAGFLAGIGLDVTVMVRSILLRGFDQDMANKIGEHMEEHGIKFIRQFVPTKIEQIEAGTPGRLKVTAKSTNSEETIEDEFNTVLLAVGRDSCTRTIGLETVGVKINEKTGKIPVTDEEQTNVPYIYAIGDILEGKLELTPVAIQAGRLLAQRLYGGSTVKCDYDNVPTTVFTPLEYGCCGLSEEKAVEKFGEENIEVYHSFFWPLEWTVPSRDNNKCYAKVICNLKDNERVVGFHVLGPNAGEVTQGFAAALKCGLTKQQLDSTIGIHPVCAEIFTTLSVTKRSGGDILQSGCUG

Activity change, negative = inhibition, inactive:
CCn1c(CNC(=O)C23CC4CC(CC(C4)C2)C3)nnc1SCC(=O)Nc1ccc(OC)cc1 -3.1%
CN(C)c1cccc2ccccc12 -16.8%
O=C(CNS(=O)(=O)c1cccs1)N1CCN(c2ccccc2Cl)CC1 18.1%
CCOc1ccc(OCC)c(Nc2nc3ccccc3n3nnnc23)c1 -13.6%
CN(C)c1ccc(/C=C/c2c3ccccc3nc3ccccc23)cc1 7.73%
CCOc1ccccc1CNC(=O)c1ccc(-n2c(C)cc3c2CCC(C)C3)cc1 (centres undefined) -7.5%
NCCCC[C@@H]1NC(=O)[C@H](CCC(=O)O)NC(=O)c2cc([N+](=O)[O-])cc(I)c2NCC[C@@H](C(N)=O)NC1=O -14.4%
O=C(c1ccc2c(c1)OCO2)N1CCNc2ccccc2C1 -7.73%
O=C(CSc1nc2ccccc2nc1Cc1ccccc1)N1CCCCC1 2.16% [at 57.1 µM]
CCN(c1ccc(Cl)cc1)S(=O)(=O)c1nnc(NC(=O)c2ccco2)s1 1.56%
O=C(CCSCc1ccccc1F)N1CCN(c2ccc(Cl)cc2)CC1 2.41% [at 57.1 µM]
Cc1nnc(SCC(=O)NCc2cccs2)[nH]c1=O -32.2% [at 57.1 µM]
Cc1noc(C)c1NC(=O)Nc1cccc2c1O[C@H](CN(C)C(=O)Nc1ccccc1)[C@@H](C)CN([C@H](C)CO)C2=O 5.71%
O=C(CCn1nnc2ccccc21)OCC(=O)c1ccc([N+](=O)[O-])cc1 25.8%
Nc1ccccc1N 14.3%
Cc1ccc(C(=O)NC(=S)Nc2ccc3[nH]c(=O)[nH]c3c2)cc1C 2.89% [at 57.1 µM]
O=C(Nc1cccc(Cl)c1)c1csnn1 12%
Cc1cc(C)c2c(NC(=O)C3CC3)nn(C)c2n1 39%
COc1cccc(CNC(=O)CCc2nc(-c3ccc(C)cc3)no2)c1 7.09%
CCc1ccc(NC(=O)N2CCN(C(=O)c3nsc4ccccc34)CC2)cc1 12.5% [at 57.1 µM]
Cc1ccc(SCC(CC(C)C)N2CCN(CCc3ccccc3)CCC2=O)cc1 (centres undefined) -13.2%
O=C(NCCS(=O)(=O)N1CCN(c2ccc(F)cc2)CC1)c1ccccc1Br 15.9% [at 57.1 µM]
C/C(=N\Nc1cccc(C(=O)O)c1)c1ccc2c(c1)Nc1ccccc1S2 -0.323%
Cn1c(=O)cc(OCC(=O)N2CCN(c3ccccc3)CC2)c2ccccc21 20.6%
O=C(NCCCN1CCOCC1)c1ccccc1NS(=O)(=O)c1ccc(F)cc1 12.5% [at 57.1 µM]
CCOc1cccc(NC(=O)CSc2ncc(-c3ccc(Cl)cc3)[nH]2)c1 3.45%
CCOc1ccc(C(NC(=O)c2cc(OC)c(OC)c(OC)c2)c2cc(Cl)c3cccnc3c2O)cc1 (centres undefined) 17.2% [at 57.1 µM]
COc1ccc(NC(=O)COCc2cc(-c3ccco3)on2)cc1 23.4% [at 57.1 µM]
CCOC(=O)CSc1nnc(CNC(=O)c2ccco2)n1-c1ccc(F)cc1 -12.3%
Cn1cc(S(=O)(=O)N2CCCCCC2)cc1C(=O)N1CCN(c2ccc(F)cc2)CC1 1.38% [at 57.1 µM]
Cc1nc2ccccn2c(=O)c1NC(=O)c1c(F)cccc1F 16.1% [at 57.1 µM]
O=C(NC(=S)Nc1ncccn1)c1ccccc1Br 21.2%
O=C(CSc1nnc(CNC(=O)c2ccccc2)n1-c1ccc(F)cc1)Nc1ccccc1F 27.2%
CCN1CCN(C(=O)C2CCN(S(=O)(=O)c3cc(Cl)ccc3Cl)CC2)CC1 18.4% [at 57.1 µM]
CCC(=O)N1CCc2cc(S(=O)(=O)NC(C(=O)NCCc3ccc(C)cc3)C(C)C)ccc21 (centres undefined) 19%
COc1ccc(N2C(=O)/C(=C\c3ccco3)N=C2SCC(N)=O)cc1Cl -3.55% [at 57.1 µM]
O=C(NCc1ccccc1)C(=O)NCC(c1ccco1)S(=O)(=O)c1ccc(Cl)cc1 (centres undefined) 3.23% [at 57.1 µM]
CCS(=O)(=O)c1ncc(N(Cc2ccc(F)cc2)Cc2ccco2)c(C(=O)Nc2cc(C)ccc2C)n1 27.3%

Potency, inactive and 17.8 µM (active):
CN(Cc1ccco1)S(=O)(=O)c1nnc(NC(=O)c2ccccc2)s1

Potency, active:
Cn1cnc([N+](=O)[O-])c1Sc1n[nH]c(N)n1 12.6 µM
O=C(CCl)N(Cc1cccc([N+](=O)[O-])c1)c1cccc(Cl)c1 7.94 µM
C/C(=N/Nc1nc(-c2ccccc2)c(CC(=O)O)s1)c1ccccc1 5.62 µM
CC1=C(C)CC2C(=O)N(c3cccc4ccccc34)C(=O)C2C1 (centres undefined) 14.1 µM
Cc1ccccc1-c1nc(CS(=O)(=O)CC(=O)N2CCc3ccccc3C2)c(C)o1 7.94 µM
CCOc1ccc(C(=O)CCN2CCOCC2)cc1 3.16 µM
COc1c(O)ccc2c1CN1CCc3cc4c(cc3C1C2)OCO4 (centres undefined) 50.1 µM
Cc1cccc2sc(N(CCCN(C)C)C(=O)CCS(=O)(=O)c3ccccc3)nc12 15.8 µM
O=[N+]([O-])c1c(NCCO)cc(Sc2nc3ccccc3s2)c2nonc12 1.12 µM
COc1ccc2c(c1OC)C(=O)OC2Nc1nc(-c2ccccc2)cs1 (centres undefined) 4.47 µM
